# Tests used:
# Conditions in all cases: concentration: 1 μM,replicates: in singlicate; n = 1
# SNARK = test system: T1, SNARK
# T1 construct: gene NUAK2
# SNRK = test system: SNRK
# SRC = test system: SRC
# SRMS = test system: SRMS
# SRPK1 = test system: SRPK1
# SRPK2 = test system: SRPK2
# SRPK3 = test system: SRPK3
# STK16 = test system: STK16
# STK33 = test system: STK33
# STK35 = test system: STK35
# 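Further: KINOMEscan kinase panel screen.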
SMILES,%Inh (SNARK) [%],%Inh (SNRK) [%],%Inh (SRC) [%],%Inh (SRMS) [%],%Inh (SRPK1) [%],%Inh (SRPK2) [%],%Inh (SRPK3) [%],%Inh (STK16) [%],%Inh (STK33) [%],%Inh (STK35) [%]
CS(=O)(=O)Nc1ccc(-c2ccnc3[nH]ccc23)cc1 [GSK993273],40,0,0,0,77,0,75,81,5,15
COc1cc(Nc2nccc(N3CCC(NC(=O)c4cccc(C#N)c4)C3)n2)cc(OC)c1OC (centres unmarked) [GSK1379751],3,0,22,0,49,24,0,64,0,0
Cl.c1ccc(Oc2ccc(Nc3ccnc4cc(-c5ccc(CN6CCNCC6)o5)ccc34)cc2)nc1 [GW567142],14,0,34,89,0,7,0,0,24,57
CN1CCN(CCNc2nc3cc(Oc4ccc(NC(=O)Nc5cc(C(F)(F)F)ccc5F)cc4)ccc3[nH]2)CC1.Cl.Cl [GW768504],0,0,0,18,9,0,10,0,0,0
CCNCC(Cc1ccccc1)NC(=O)c1cc(Br)c(-c2ccnc3[nH]ccc23)s1.Cl.Cl (centres unmarked) [GSK1383280],93.1,0,14,0,56,0,0,51,95.9,0
CC(C(=O)NC1CCN(c2ccnc(Nc3ccc(F)cc3)n2)C1)c1ccc(Cl)cc1 (centres unmarked) [GSK1379713],0,0,0,0,20,0,18,0,5,0
COc1cccc(CNC(=O)NC2CCN(c3ccnc(Nc4cc(OC)c(OC)c(OC)c4)n3)C2)c1 (centres unmarked) [GSK1379765],45,0,24,0,39,0,73,64,0,8
Cl.Nc1n[nH]c2cc(-c3ccccn3)ccc12 [GSK2189892],18,0,0,0,0,0,0,22,0,0
CC(C)S(=O)(=O)N1CCN(Cc2ccc3c(c2)nc(NC(=O)c2ccsc2)n3C[C@H](O)c2ccccc2)CC1 [GW635815],23,0,96.3,1,0,0,0,83,60,0
COc1cc2nccc(Nc3ccc(Oc4ccccc4)cc3)c2cc1OC.Cl [GI261656],0,0,47,99.9,31,21,0,0,0,24
CN(c1cccc(CNc2nc(Nc3ccc4c(c3)CC(=O)N4)ncc2C(F)(F)F)c1)S(C)(=O)=O,76,0,4,0,73,0,31,90.2,0,8
COc1cc2c(Nc3ccc(NC(=O)c4ccccc4)cc3)ncnc2cc1OCCCN1CCOCC1 [GSK301329],7,0,20,19,0,0,2,12,41,4
COC(=O)c1cccc(NC(=O)NC2CCN(c3ccnc(Nc4cc(OC)c(OC)c(OC)c4)n3)C2)c1 (centres unmarked) [GSK1379767],21,0,19,0,35,45,4,61,0,0
CC(=O)Nc1ccc(-c2cc3ncnc(SCC(=O)O)c3s2)cc1,15,0,11,13,0,0,13,32,0,20
O=C(Nc1ccccc1)c1cccc(Oc2ccc3nccn3n2)c1,0,0,0,0,2,0,0,0,12,0
O=C(Nc1cccc(Oc2ccc3nccn3n2)c1)Nc1cccc(C(F)(F)F)c1,0,0,0,0,0,0,14,9,21,0
Cn1cc(-c2cccc3c(N)c(C(N)=O)nnc23)cn1,9,11,0,24,45,11,39,11,27,8
